# Results reported in publication PMC7862700, “An all-to-all approach to the identification of sequence-specific readers for epigenetic DNA modifications on cytosine”.
# Experiments:
# Assay in all cases: DAPPL (digital affinity profiling via proximity ligation, sequencing); 10 mM Tris-HCl pH 7.5, 50 mM NaCl, 1 mM DTT, 4% glycerol, room temperature, 30 min; GST-TFs on glutathione beads, 16-mer random dsDNA library, 0.1% formaldehyde crosslink after washing; high values mean tight binding
# Settings in all cases: protein: recombinant; tags: N-terminal GST; dsDNA, one strand shown
# [1] = molecular target: T1, ERF (Homo sapiens, UniProt P50548 1-548)
# T1 sequence: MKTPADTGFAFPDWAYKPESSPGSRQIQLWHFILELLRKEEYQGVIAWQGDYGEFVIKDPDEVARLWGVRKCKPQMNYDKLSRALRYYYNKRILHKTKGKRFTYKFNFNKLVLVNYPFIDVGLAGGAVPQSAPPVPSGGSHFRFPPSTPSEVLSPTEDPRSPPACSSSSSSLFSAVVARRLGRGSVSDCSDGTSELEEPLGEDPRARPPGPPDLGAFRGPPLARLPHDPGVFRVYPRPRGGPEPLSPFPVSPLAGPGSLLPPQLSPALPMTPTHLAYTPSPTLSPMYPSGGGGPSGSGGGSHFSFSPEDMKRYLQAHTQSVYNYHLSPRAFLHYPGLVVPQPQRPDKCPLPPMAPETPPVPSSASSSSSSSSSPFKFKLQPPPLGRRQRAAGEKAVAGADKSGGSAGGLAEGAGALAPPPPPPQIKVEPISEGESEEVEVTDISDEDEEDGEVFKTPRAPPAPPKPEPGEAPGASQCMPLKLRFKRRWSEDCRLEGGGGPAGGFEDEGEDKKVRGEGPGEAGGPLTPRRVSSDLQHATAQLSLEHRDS
# How it was run: (§1)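 GST fusions of human transcription factors were expressed in yeast and captured with glutathione beads. Once given DNA barcodes and pooled alongside a tag-only sample, they were incubated for 30 min at room temperature with 200 nmole of a random double-stranded 16-mer DNA library in Tris/NaCl/DTT/glycerol buffer, then washed, crosslinked (0.1% formaldehyde), proximity-ligated, PCR-amplified and sequenced on an Illumina NextSeq500. The binding signal of each hexamer is its read frequency for a factor divided by its frequency for the tag-only sample.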
# [2] = molecular target: T2, ETV3L (Homo sapiens, UniProt Q6ZN32 1-361)
# T2 sequence: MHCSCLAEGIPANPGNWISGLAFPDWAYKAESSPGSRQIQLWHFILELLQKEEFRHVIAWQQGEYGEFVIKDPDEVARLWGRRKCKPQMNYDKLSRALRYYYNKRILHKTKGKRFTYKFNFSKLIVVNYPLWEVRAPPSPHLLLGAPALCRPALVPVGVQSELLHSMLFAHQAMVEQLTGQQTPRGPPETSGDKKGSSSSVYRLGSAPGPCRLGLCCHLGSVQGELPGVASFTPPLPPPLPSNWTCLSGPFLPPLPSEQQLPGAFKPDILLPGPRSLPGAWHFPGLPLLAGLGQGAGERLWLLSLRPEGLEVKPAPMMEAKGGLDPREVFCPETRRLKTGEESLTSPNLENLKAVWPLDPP
# How it was run: as §1
# [3] = molecular target: T3, ETS2 (Homo sapiens, UniProt P15036 1-469)
# T3 sequence: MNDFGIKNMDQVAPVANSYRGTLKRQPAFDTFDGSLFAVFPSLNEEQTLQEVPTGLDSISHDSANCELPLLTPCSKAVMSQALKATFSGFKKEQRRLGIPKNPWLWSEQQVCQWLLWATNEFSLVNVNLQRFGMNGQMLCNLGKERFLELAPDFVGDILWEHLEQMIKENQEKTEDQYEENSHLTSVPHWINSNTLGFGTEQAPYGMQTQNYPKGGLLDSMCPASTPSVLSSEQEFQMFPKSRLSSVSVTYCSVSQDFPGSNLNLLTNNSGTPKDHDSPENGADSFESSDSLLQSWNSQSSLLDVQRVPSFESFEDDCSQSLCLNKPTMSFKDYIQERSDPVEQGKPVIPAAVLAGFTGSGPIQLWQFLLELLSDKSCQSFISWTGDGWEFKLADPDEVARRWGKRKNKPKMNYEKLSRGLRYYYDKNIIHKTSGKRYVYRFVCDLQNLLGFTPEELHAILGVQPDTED
# How it was run: as §1
# [4] = molecular target: T4, SPDEF (Homo sapiens, UniProt O95238 1-335)
# T4 sequence: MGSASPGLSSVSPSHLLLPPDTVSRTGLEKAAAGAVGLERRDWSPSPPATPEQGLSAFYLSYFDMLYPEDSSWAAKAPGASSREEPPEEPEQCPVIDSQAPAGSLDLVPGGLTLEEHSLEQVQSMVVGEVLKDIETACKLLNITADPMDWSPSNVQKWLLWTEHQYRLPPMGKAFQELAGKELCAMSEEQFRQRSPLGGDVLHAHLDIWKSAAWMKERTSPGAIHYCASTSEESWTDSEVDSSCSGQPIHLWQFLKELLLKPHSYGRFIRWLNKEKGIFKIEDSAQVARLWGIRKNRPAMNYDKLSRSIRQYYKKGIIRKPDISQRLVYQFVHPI
# How it was run: as §1
# [5] = molecular target: T5, ETV7 (Homo sapiens, UniProt Q9Y603 1-341)
# T5 sequence: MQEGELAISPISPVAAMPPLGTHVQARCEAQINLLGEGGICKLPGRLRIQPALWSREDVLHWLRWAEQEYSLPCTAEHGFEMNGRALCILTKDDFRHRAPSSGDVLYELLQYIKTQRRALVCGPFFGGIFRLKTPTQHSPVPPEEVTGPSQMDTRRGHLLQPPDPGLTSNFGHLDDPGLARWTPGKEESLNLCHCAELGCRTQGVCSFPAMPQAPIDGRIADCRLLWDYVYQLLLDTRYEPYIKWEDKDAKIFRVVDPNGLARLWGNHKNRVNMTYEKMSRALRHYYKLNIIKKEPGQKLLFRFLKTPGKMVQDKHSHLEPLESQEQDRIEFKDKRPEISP
# How it was run: as §1
# [6] = molecular target: T6, ELF5 (Homo sapiens, UniProt Q9UKW6-2 1-255)
# T6 sequence: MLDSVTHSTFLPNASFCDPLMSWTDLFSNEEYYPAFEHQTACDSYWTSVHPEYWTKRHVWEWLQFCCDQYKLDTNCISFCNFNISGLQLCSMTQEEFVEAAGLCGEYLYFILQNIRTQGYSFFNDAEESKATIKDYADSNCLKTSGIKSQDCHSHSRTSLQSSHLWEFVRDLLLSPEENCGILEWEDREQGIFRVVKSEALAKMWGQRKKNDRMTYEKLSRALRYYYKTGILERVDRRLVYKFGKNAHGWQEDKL
# How it was run: as §1
# [7] = molecular target: T7, ETV3 (Homo sapiens, UniProt P41162-2 1-143)
# T7 sequence: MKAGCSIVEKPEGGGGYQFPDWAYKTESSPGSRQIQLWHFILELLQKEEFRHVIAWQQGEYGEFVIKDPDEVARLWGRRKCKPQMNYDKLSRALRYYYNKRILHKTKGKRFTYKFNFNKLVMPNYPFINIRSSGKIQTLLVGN
# How it was run: as §1
# [8] = molecular target: ETV6 (Homo sapiens, UniProt P41212 1-452)
# ETV6, sequence (P41212 whole entry): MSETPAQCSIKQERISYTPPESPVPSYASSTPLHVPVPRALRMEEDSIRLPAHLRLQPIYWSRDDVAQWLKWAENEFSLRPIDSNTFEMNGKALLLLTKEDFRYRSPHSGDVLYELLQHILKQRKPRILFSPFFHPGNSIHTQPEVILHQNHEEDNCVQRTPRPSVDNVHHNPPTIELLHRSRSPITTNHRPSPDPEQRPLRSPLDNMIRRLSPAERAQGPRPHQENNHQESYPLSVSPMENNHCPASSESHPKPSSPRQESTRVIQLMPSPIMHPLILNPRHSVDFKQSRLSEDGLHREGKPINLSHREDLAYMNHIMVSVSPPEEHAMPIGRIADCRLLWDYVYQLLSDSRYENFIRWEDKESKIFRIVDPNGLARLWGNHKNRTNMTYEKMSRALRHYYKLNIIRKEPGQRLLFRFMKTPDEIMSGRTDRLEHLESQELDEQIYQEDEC
# How it was run: as §1
Sequence,binding signal [1],binding signal [2],binding signal [3],binding signal [4],binding signal [5],binding signal [6],binding signal [7],binding signal [8]
CTTGCA,"1.39 fold enrichment (6-mer frequency, TF over GST control)","1.53 fold enrichment (6-mer frequency, TF over GST control)","1.33 fold enrichment (6-mer frequency, TF over GST control)","1.49 fold enrichment (6-mer frequency, TF over GST control)","1.28 fold enrichment (6-mer frequency, TF over GST control)","1.36 fold enrichment (6-mer frequency, TF over GST control)","1.45 fold enrichment (6-mer frequency, TF over GST control)","1.3 fold enrichment (6-mer frequency, TF over GST control)"
ATATTT,"1.55 fold enrichment (6-mer frequency, TF over GST control)","1.4 fold enrichment (6-mer frequency, TF over GST control)","1.58 fold enrichment (6-mer frequency, TF over GST control)","1.54 fold enrichment (6-mer frequency, TF over GST control)","1.67 fold enrichment (6-mer frequency, TF over GST control)","1.65 fold enrichment (6-mer frequency, TF over GST control)","1.65 fold enrichment (6-mer frequency, TF over GST control)","1.57 fold enrichment (6-mer frequency, TF over GST control)"
GAACCC,"1.03 fold enrichment (6-mer frequency, TF over GST control)","1.19 fold enrichment (6-mer frequency, TF over GST control)","1.13 fold enrichment (6-mer frequency, TF over GST control)","1.17 fold enrichment (6-mer frequency, TF over GST control)","1.16 fold enrichment (6-mer frequency, TF over GST control)","1.14 fold enrichment (6-mer frequency, TF over GST control)","1.07 fold enrichment (6-mer frequency, TF over GST control)","1.21 fold enrichment (6-mer frequency, TF over GST control)"
CTTTAG,"1.16 fold enrichment (6-mer frequency, TF over GST control)","1.23 fold enrichment (6-mer frequency, TF over GST control)","1.17 fold enrichment (6-mer frequency, TF over GST control)","1.02 fold enrichment (6-mer frequency, TF over GST control)","1.2 fold enrichment (6-mer frequency, TF over GST control)","1.05 fold enrichment (6-mer frequency, TF over GST control)","1.28 fold enrichment (6-mer frequency, TF over GST control)","1.21 fold enrichment (6-mer frequency, TF over GST control)"
AATATA,"1.39 fold enrichment (6-mer frequency, TF over GST control)","1.31 fold enrichment (6-mer frequency, TF over GST control)","1.34 fold enrichment (6-mer frequency, TF over GST control)","1.23 fold enrichment (6-mer frequency, TF over GST control)","1.36 fold enrichment (6-mer frequency, TF over GST control)","1.33 fold enrichment (6-mer frequency, TF over GST control)","1.35 fold enrichment (6-mer frequency, TF over GST control)","1.36 fold enrichment (6-mer frequency, TF over GST control)"
TGATGA,"1.25 fold enrichment (6-mer frequency, TF over GST control)","1.4 fold enrichment (6-mer frequency, TF over GST control)","1.28 fold enrichment (6-mer frequency, TF over GST control)","1.19 fold enrichment (6-mer frequency, TF over GST control)","1.26 fold enrichment (6-mer frequency, TF over GST control)","1.21 fold enrichment (6-mer frequency, TF over GST control)","1.33 fold enrichment (6-mer frequency, TF over GST control)","1.34 fold enrichment (6-mer frequency, TF over GST control)"
AGAAAT,"1.13 fold enrichment (6-mer frequency, TF over GST control)","1.17 fold enrichment (6-mer frequency, TF over GST control)","1.21 fold enrichment (6-mer frequency, TF over GST control)","1.03 fold enrichment (6-mer frequency, TF over GST control)","1.21 fold enrichment (6-mer frequency, TF over GST control)","1.15 fold enrichment (6-mer frequency, TF over GST control)","1.09 fold enrichment (6-mer frequency, TF over GST control)","1.18 fold enrichment (6-mer frequency, TF over GST control)"
TCCAAA,"1.14 fold enrichment (6-mer frequency, TF over GST control)","1.18 fold enrichment (6-mer frequency, TF over GST control)","1.16 fold enrichment (6-mer frequency, TF over GST control)","1.15 fold enrichment (6-mer frequency, TF over GST control)","1.14 fold enrichment (6-mer frequency, TF over GST control)","1.15 fold enrichment (6-mer frequency, TF over GST control)","1.2 fold enrichment (6-mer frequency, TF over GST control)","1.14 fold enrichment (6-mer frequency, TF over GST control)"
CTGACC,"1.34 fold enrichment (6-mer frequency, TF over GST control)","1.27 fold enrichment (6-mer frequency, TF over GST control)","1.38 fold enrichment (6-mer frequency, TF over GST control)","1.27 fold enrichment (6-mer frequency, TF over GST control)","1.29 fold enrichment (6-mer frequency, TF over GST control)","1.34 fold enrichment (6-mer frequency, TF over GST control)","1.4 fold enrichment (6-mer frequency, TF over GST control)","1.32 fold enrichment (6-mer frequency, TF over GST control)"
CTAAAG,"1.44 fold enrichment (6-mer frequency, TF over GST control)","1.33 fold enrichment (6-mer frequency, TF over GST control)","1.32 fold enrichment (6-mer frequency, TF over GST control)","1.26 fold enrichment (6-mer frequency, TF over GST control)","1.35 fold enrichment (6-mer frequency, TF over GST control)","1.33 fold enrichment (6-mer frequency, TF over GST control)","1.36 fold enrichment (6-mer frequency, TF over GST control)","1.23 fold enrichment (6-mer frequency, TF over GST control)"
TCCCGC,"1.47 fold enrichment (6-mer frequency, TF over GST control)","1.44 fold enrichment (6-mer frequency, TF over GST control)","1.34 fold enrichment (6-mer frequency, TF over GST control)","1.5 fold enrichment (6-mer frequency, TF over GST control)","1.65 fold enrichment (6-mer frequency, TF over GST control)","1.59 fold enrichment (6-mer frequency, TF over GST control)","1.37 fold enrichment (6-mer frequency, TF over GST control)","1.5 fold enrichment (6-mer frequency, TF over GST control)"
GTTAAG,"1.03 fold enrichment (6-mer frequency, TF over GST control)","1.01 fold enrichment (6-mer frequency, TF over GST control)","1.04 fold enrichment (6-mer frequency, TF over GST control)","1.05 fold enrichment (6-mer frequency, TF over GST control)","1.02 fold enrichment (6-mer frequency, TF over GST control)","1.07 fold enrichment (6-mer frequency, TF over GST control)","1.18 fold enrichment (6-mer frequency, TF over GST control)","1.02 fold enrichment (6-mer frequency, TF over GST control)"
CCAATG,"1.03 fold enrichment (6-mer frequency, TF over GST control)","1.11 fold enrichment (6-mer frequency, TF over GST control)","1.08 fold enrichment (6-mer frequency, TF over GST control)","1.02 fold enrichment (6-mer frequency, TF over GST control)","1.1 fold enrichment (6-mer frequency, TF over GST control)","1.05 fold enrichment (6-mer frequency, TF over GST control)","1.15 fold enrichment (6-mer frequency, TF over GST control)","1.14 fold enrichment (6-mer frequency, TF over GST control)"
CTCCGC,"1.47 fold enrichment (6-mer frequency, TF over GST control)","1.56 fold enrichment (6-mer frequency, TF over GST control)","1.52 fold enrichment (6-mer frequency, TF over GST control)","1.54 fold enrichment (6-mer frequency, TF over GST control)","1.31 fold enrichment (6-mer frequency, TF over GST control)","1.48 fold enrichment (6-mer frequency, TF over GST control)","1.59 fold enrichment (6-mer frequency, TF over GST control)","1.44 fold enrichment (6-mer frequency, TF over GST control)"
